Assay results published in article PMC12136788.
Substitutions are numbered along the chain they refer to. The full ranking holds about 5,800 sequences; the median of “enrichment r” is about 0.54, and the highest 2% start at about 16. Shown is part of a subset that was picked to be rich in the highest values.

B1: ENSG00000136451:be:win_2701|3pUTR|ENSG00000136451|bound_else_gene|NA|bound_elsewhere_windowed (ssRNA)
RNA: GGGAGUUCUACAGUCCGACGAUCUGUAAAUAUGGACAUCACUUUUUUUUUCUUUGAGAAAACACUUGUAUCAGCUUUGUGGUGUUUUCAGGGAGACAGCUGUCUGCAUUCCCUGUAGAAACCCAGCAAUGAUUAUGCACGUUGCAACAGAGGAUUGAGCAUCA
B2: chr8:73046310:73046411:+|3pUTR|ENSG00000147601|msi1|total|mutant (ssRNA)
RNA: GGGAGUUCUACAGUCCGACGAUCUUGUAUUCUUUAAGAACCUUAUUUUGAUAAAAUGUAAAUUUGUUGAACCCUGCCACAUUCCGUAUCCCCACCCCCAAAUCCUGUUCCAAUGAAAAAAUUAAAACCUGAUACGAAAAAAAACAACAGAGGAUUGAGCAUCA
B3: chr4:70820284:70820384:-|3pUTR|ENSG00000132463|msi1_unk|FALSE|overlapping (ssRNA)
RNA: GGGAGUUCUACAGUCCGACGAUCUGAACUGGUAUGGUUUGGCAGAAUAGUUUUAAAUUUUGCUGUAUUUGAUUACUUAGAGAUAGGAAUUUUUAAAAAUCAAAACAAAAAAUACCACAGCUUAGUGUAAAUGACAAUUUGGCGCAACAGAGGAUUGAGCAUCA
B4: chr8:25429562:25429664:-|3pUTR|ENSG00000104756|unk|total|mutant (ssRNA)
RNA: GGGAGUUCUACAGUCCGACGAUCAGAAAAGCACUCAUUUAACCGAUGCCGGGAAACCCGAUAUUGCUGCCUUUUGAAUGGGGCCGGGGGGUUUACCUGGUUUUAUGACCAGGCACCGUAUCUAUUAUAUUUGCUUUUAAACCGCAACAGAGGAUUGAGCAUCA
B5: ENSG00000152661:stop:overlap|stop_codon|ENSG00000152661|stop_codon|NA|stop_codon (ssRNA)
RNA: GGGAGUUCUACAGUCCGACGAUCCUUCAAGCAGAGCCAGCAGUCGUGCCAGCAGCAGACCUCGGCCUGAUGACCUGGAGAUCUAGAUACAGGCUUGAAAGCAUCAAGAUUCCACUCAAUUGUGGAGAAGAAAAAAGGUGCUGUCAACAGAGGAUUGAGCAUCA
B6: chr5:116443554:116446612:-|three_prime_utr|ENSG00000092421|control|control|control (ssRNA)
RNA: GGGAGUUCUACAGUCCGACGAUCCCGCCAGUGUUACAGCUUUCUGUUGCAGCAGAUAAAUGCCAUGUUGGGCAACUAUGUCAUAGAUUUCUGCUCCUCCUCUCUUUUAAUGAAAUAACGUGACCGUUAACGCAAGUAACUCUUCAACAGAGGAUUGAGCAUCA
B7: ENSG00000124766:be:win_3651|3pUTR|ENSG00000124766|bound_else_gene|NA|bound_elsewhere_windowed (ssRNA)
RNA: GGGAGUUCUACAGUCCGACGAUCUCGCUAAAUAUAAUUGUUUUAGUCUUAUGGCAUGAUGAUAGCAUAUGUGUUCAGGUUUAUAGCUGUUGUGUUUAAAAAUUGAAAAAAGUGGAAAACAUCUUUGUACAUUUAAGUCUGUAUCAACAGAGGAUUGAGCAUCA
B8: chr9:74692981:74693082:+|3pUTR|ENSG00000198963|unk|FALSE|unique (ssRNA)
RNA: GGGAGUUCUACAGUCCGACGAUCUUUUAUAUUACUUUAGAAUGUAAUAGGUUUUUGUCCUUAUUUUAUGUCCUGUAAAUUAUUAGUUCAAUACUGUUAGCAUUCCCGGAUAAUGCACACAUGAUUUCUGAAUGUUUUCUGUAACAACAGAGGAUUGAGCAUCA
B9: chr20:59325757:59325866:+|3pUTR|ENSG00000124205|unk|FALSE|unique (ssRNA)
RNA: GGGAGUUCUACAGUCCGACGAUCUUAUGUGGAUCUGUUCAAAGUAGUCACUGUAUAUACGUAUAGAGAGGUAGAUAGGUAGGUAGAUUUUAAAUUGCAUUCUGAAUACAAACUCAUACUCCUUAGAGCUUGAAUUACAUUUUUCAACAGAGGAUUGAGCAUCA
B10: chr20:59325757:59325866:+|3pUTR|ENSG00000124205|unk|total|mutant (ssRNA)
RNA: GGGAGUUCUACAGUCCGACGAUCUUAUGUGGAUCUGUUCAAAGCCGUCACUGUAUAUACGUACCGAGAGGCCGACCGGCCGGCCGAUUUUAAAUUGCAUUCUGAAUACAAACUCAUACUCCUCCGAGCUUGAAUUACAUUUUUCAACAGAGGAUUGAGCAUCA
B11: chr12:50748518:50748596:+|3pUTR|ENSG00000066084|msi1_unk|FALSE|overlapping (ssRNA)
RNA: GGGAGUUCUACAGUCCGACGAUCUCAAAUUCAAACUACAGUACUGUGUAAUUAUGUAUAAAGUUUUUUUAUUUAUUUGAAGUUAGACUAGAUAUACGUUUUUAAAUUUAACAUCUGGCUGGACAGUGUUCUAUUAACUCAUUGCAACAGAGGAUUGAGCAUCA
B12: chr4:42087128:42087229:+|3pUTR|ENSG00000014824|msi1|FALSE|unique (ssRNA)
RNA: GGGAGUUCUACAGUCCGACGAUCAUUUUGUAUAAUAUAGUUCAUACUGUGUCUGUGAGUUUCUUCAGUUACAAAUGGGCAUUUAGUAUAGUUAUAUUGACUAUAACAUGUAAGUAAAUAGCUUUCUACUGACCCUAAGUUAUCCAACAGAGGAUUGAGCAUCA
B13: chr18:9400975:9401076:+|3pUTR|ENSG00000128791|msi1|total|mutant (ssRNA)
RNA: GGGAGUUCUACAGUCCGACGAUCUAUAAAAACCGAUAAUGCUCUUGGACACAUUUUGUAUUAUUCAUGAUCUGAACCGCCGUCCGUUAAAAGAUCAUUUGUAAUAUUAUGAUCAACUGUUAUAAAUUAAGGUCUUAAUACCUUCAACAGAGGAUUGAGCAUCA
B14: chr5:159157431:159157536:-|3pUTR|ENSG00000145860|unk|total|mutant (ssRNA)
RNA: GGGAGUUCUACAGUCCGACGAUCCAAAAAGUGUUUUUCAGACCUCGGUAUUCCUAAUGUGGGAUGUGACUUUAUUUUAUUUUCCGCCGCAAAUUUGGAUGCCGACUGACAGACACCGCUGAAUGUCUUAAUAAAUUUAAAUUUCAACAGAGGAUUGAGCAUCA
B15: chr5:159157431:159157536:-|3pUTR|ENSG00000145860|unk|FALSE|bound_elsewhere (ssRNA)
RNA: B14 RNA with C83U, C84A, C86U, C87A, C101U, C102A, C115U, C116A
B16: chr18:9400975:9401076:+|3pUTR|ENSG00000128791|msi1|FALSE|unique (ssRNA)
RNA: B13 RNA with C32U, C33A, C76U, C77A, C79U, C80A, C83U, C84A
B17: chr8:140515610:140515764:+|3pUTR|ENSG00000104472|unk|total|mutant (ssRNA)
RNA: GGGAGUUCUACAGUCCGACGAUCUUUUGGAAUCAGUUCUUAUAAACAGCUCGAUUCAGUUUCCGCUAAAUUUACCGUUCCGGCCGUAUGUUACAUUUGAAUUUUUGUCUUAAGAAAAGUUGACUGUUCAGAUAUUUUUCUACUCAACAGAGGAUUGAGCAUCA
B18: chr8:140515610:140515764:+|3pUTR|ENSG00000104472|unk|FALSE|unique (ssRNA)
RNA: B17 RNA with C62U, C63A, C74U, C75A, C79U, C80A, C83U, C84A
B19: chr5:14398947:14399058:+|CDS|ENSG00000038382|unk|total|mutant (ssRNA)
RNA: GGGAGUUCUACAGUCCGACGAUCCCCAAAAACCUUAAUUCGAAAGGGUCGAGAACGGCAUCUCUUCCUUUUUGAAAUGUCCUCCGUAUUCCGUAAAGAAGUGAAAGAUUCCAGUGGGAGAAGCAAGUACCUUUAUAAAAGCAACAACAGAGGAUUGAGCAUCA
B20: chr1:206903316:206905147:-|three_prime_utr|ENSG00000162894|control|control|control (ssRNA)
RNA: GGGAGUUCUACAGUCCGACGAUCUCUGUGCCCUGAGCAUGGCUCUGCCCCCAGGUCGUCUUGCACACCUUGGCAGCCCCCUGUAGUUGACAGGUAAGCUGUAGGCAUGUAGAGCAAUUGUCCCAAUGCCACUUGCUUCCUUUCCAACAGAGGAUUGAGCAUCA
B21: chr3:31657911:31664018:-|three_prime_utr|ENSG00000144645|control|control|control (ssRNA)
RNA: GGGAGUUCUACAGUCCGACGAUCGGGUUUUUCUUGCUGAGCCCCCAAGACUGGAUAAAUACCAGGCAGGGGAAGGGAUGGACUAGGGCAGCUCGGUUCUGACUCCAGCUUUGGACAAGGCUUCAGGACAGGUUUUCUGCCACACAACAGAGGAUUGAGCAUCA
B22: chr2:190659421:190659522:+|CDS|ENSG00000138386|unk|FALSE|unique (ssRNA)
RNA: GGGAGUUCUACAGUCCGACGAUCAGAGACUGGGUCACAAACCCUGGGCUUUUCAAUCAGCCACUGACUUCCCUUCCUGUCAGUAGCAUACCCAUCUAUAAAUUACCAGAGGGAUCACCAACAUGGCUGGGAAUAUCCUGCAGUCAACAGAGGAUUGAGCAUCA

These binders were tested against MSI1 full-length (mouse, UniProt Q61474 1-362) (assay: nsRBNS (natural sequence RNA bind-n-seq); RBNS binding buffer (assumed for nsRBNS): 25 mM Tris pH 7.5, 150 mM KCl, 3 mM MgCl2, 0.01% Triton X-100, 500 ug/ml BSA, 20 U/ml SUPERase-In, 4 C; UNK is unkempt and MSI1 is Musashi-1; names of the RNAs are library labels; protein concentration not given here; high values mean tight binding).
Chain of MSI1 full-length (Q61474 whole entry): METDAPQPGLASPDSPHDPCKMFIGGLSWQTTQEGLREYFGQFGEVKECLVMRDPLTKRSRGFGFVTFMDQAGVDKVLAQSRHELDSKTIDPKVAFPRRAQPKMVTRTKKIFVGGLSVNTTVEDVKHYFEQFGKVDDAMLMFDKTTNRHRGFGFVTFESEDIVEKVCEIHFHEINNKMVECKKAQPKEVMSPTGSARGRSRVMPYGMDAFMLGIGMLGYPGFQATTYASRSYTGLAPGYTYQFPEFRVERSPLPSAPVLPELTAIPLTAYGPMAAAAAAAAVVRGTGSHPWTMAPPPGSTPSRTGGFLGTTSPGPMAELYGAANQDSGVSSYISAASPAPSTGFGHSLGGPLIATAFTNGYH
B1 gave a binding signal of 0.266 enrichment R.
B2 gave a binding signal of 2.83 enrichment R.
B3 showed a binding signal of 4.91 enrichment R.
B4 gave a binding signal of 0.472 enrichment R.
Work on B5 yielded a binding signal of 0.49 enrichment R.
Binder B6 has a binding signal of 0.417 enrichment R.
Binder B7 has a binding signal of 2.43 enrichment R.
For B8, the binding signal was 2.02 enrichment R.
With B9 the binding signal was 20.2 enrichment R.
With B10 the binding signal was 0.342 enrichment R.
For B11, the binding signal was 5.2 enrichment R.
B12 was tested, and the binding signal was 2.94 enrichment R.
Work on B13 yielded a binding signal of 0.599 enrichment R.
For B14, the binding signal was 0.361 enrichment R.
B15 was tested, and the binding signal was 23.3 enrichment R.
For B16, the binding signal was 24 enrichment R.
For B17, the binding signal was 0.336 enrichment R.
B18 showed a binding signal of 69.1 enrichment R.
Work on B19 yielded a binding signal of 0.383 enrichment R.
Binder B20 has a binding signal of 0.397 enrichment R.
In the case of B21, the binding signal is reported as 0.515 enrichment R.
In the case of B22, the binding signal is reported as 0.584 enrichment R.
